For orientation: inhibition means the relative decrease from the control value, in per cent.

Molecules are shown by their SMILES.

This note sets out measurements from ChEMBL document CHEMBL1961873, “Compounds: GSK PKIS; Assays: Nanosyn kinase panel” (2012).

Experiment [1] concerns the target T1, Inhibitor of nuclear factor kappa-B kinase subunit epsilon (Homo sapiens) (UniProt Q14164).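 Further: reported values are averaged percent inhibition figures against human IKKε.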
T1 sequence (whole entry): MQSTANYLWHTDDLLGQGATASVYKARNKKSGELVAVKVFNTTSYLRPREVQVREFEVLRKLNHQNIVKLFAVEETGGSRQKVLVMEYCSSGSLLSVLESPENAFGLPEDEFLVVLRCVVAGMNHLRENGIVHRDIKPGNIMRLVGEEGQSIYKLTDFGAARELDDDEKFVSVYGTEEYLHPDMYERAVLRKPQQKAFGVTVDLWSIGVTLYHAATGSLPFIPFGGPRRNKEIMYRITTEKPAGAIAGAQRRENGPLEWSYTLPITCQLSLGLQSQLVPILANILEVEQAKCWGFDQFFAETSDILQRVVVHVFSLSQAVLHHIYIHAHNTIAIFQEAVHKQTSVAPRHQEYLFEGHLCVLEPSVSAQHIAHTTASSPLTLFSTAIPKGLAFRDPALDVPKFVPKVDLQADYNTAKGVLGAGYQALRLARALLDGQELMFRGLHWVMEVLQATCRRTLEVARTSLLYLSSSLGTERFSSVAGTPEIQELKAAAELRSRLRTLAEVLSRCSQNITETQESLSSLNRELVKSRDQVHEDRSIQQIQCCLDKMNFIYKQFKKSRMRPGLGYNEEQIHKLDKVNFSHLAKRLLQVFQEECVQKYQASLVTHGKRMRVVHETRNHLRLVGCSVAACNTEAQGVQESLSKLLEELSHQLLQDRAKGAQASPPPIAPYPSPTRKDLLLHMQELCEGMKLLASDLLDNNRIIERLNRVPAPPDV
As to conditions: at 1 µM.

The target of experiment [2] is T2, Serine/threonine-protein kinase Nek1 (Homo sapiens) (UniProt Q96PY6).
T2 sequence (whole entry): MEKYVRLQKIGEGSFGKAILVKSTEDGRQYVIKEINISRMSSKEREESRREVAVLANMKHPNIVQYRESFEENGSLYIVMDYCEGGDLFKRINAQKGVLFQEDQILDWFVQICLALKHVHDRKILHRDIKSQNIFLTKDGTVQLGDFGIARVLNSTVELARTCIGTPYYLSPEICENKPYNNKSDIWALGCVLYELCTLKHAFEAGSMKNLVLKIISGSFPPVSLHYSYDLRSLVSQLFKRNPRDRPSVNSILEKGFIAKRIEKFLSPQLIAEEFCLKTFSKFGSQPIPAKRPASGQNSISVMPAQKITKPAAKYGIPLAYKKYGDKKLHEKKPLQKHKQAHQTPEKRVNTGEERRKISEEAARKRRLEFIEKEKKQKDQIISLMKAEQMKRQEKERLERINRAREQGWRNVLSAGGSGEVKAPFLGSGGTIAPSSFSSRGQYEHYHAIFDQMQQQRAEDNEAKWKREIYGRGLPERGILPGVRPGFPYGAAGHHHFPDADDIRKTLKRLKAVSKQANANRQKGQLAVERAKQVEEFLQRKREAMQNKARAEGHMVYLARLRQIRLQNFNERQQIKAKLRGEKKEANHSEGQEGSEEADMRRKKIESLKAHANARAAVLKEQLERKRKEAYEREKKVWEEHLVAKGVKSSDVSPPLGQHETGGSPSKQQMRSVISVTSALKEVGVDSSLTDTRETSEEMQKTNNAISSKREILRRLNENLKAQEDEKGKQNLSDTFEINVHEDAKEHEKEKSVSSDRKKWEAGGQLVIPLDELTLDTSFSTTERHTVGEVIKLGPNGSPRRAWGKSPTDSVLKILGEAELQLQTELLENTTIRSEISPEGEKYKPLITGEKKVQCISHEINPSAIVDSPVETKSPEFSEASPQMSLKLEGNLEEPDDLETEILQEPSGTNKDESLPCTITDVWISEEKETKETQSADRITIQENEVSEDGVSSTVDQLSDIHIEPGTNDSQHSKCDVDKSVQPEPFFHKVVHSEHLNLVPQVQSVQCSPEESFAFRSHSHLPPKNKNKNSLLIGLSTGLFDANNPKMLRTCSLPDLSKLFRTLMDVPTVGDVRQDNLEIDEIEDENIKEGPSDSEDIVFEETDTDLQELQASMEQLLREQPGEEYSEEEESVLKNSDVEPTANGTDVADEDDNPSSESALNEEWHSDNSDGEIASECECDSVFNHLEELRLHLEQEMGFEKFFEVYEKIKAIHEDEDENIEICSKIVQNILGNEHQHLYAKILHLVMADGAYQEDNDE
As to conditions: at 0.1 µM.

Experiment [3] concerns the target T2, Serine/threonine-protein kinase Nek1 (Homo sapiens). Conditions: at 1 µM.
Experiment [4] deals with T3, Serine/threonine-protein kinase Nek2 (Homo sapiens) (UniProt P51955).
T3 sequence (whole entry): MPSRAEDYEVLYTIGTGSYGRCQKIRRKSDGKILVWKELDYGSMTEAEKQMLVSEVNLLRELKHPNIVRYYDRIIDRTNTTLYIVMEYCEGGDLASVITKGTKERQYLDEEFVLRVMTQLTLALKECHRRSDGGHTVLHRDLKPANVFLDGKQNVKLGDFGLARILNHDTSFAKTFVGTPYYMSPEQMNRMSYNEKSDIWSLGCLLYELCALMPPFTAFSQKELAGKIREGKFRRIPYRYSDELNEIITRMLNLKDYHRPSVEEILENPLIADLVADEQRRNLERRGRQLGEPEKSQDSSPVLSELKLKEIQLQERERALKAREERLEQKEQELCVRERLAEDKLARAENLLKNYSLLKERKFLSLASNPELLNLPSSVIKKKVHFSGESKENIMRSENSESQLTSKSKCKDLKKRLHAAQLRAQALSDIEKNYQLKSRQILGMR
Conditions: at 0.1 µM.

In experiment [5] the target is T3, Serine/threonine-protein kinase Nek2 (Homo sapiens). As to conditions: at 1 µM.
Experiment [6] concerns the target Serine/threonine-protein kinase Nek6 (Homo sapiens) (UniProt Q9HC98). As to conditions: at 0.1 µM.
The target is the same in experiment [7]. As to conditions: at 1 µM.
The target in experiment [8] is Serine/threonine-protein kinase Nek7 (Homo sapiens) (UniProt Q8TDX7). Conditions: at 0.1 µM.
Experiment [9] shares this target. As to conditions: at 1 µM.
Experiment [10] has as its target T4, Serine/threonine-protein kinase Nek9 (Homo sapiens) (UniProt Q8TD19).
T4 sequence (whole entry): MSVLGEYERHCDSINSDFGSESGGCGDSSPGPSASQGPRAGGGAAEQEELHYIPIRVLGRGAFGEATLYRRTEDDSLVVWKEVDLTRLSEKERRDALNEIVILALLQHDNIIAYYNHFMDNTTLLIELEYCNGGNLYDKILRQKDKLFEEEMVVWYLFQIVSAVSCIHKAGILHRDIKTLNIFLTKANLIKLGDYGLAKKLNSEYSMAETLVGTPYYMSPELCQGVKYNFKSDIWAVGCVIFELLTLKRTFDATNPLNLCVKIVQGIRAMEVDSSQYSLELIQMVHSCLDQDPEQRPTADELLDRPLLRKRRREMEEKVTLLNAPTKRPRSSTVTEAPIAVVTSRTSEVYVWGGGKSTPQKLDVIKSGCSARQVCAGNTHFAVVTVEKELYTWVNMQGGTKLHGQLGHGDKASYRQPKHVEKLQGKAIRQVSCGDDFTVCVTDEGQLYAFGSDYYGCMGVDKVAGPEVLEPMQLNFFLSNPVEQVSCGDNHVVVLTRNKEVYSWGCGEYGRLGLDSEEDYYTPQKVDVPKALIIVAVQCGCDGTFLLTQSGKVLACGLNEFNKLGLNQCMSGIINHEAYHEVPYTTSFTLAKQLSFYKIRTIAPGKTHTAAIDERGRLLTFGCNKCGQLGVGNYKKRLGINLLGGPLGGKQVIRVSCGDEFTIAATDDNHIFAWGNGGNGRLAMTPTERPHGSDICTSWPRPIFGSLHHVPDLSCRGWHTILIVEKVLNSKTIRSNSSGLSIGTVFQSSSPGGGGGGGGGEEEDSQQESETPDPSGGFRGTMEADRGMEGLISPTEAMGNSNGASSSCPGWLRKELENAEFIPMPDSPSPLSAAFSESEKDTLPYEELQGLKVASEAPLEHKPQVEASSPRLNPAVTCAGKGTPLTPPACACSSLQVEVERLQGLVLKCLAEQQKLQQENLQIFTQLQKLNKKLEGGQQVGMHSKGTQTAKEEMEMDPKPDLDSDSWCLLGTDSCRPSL
As to conditions: at 0.1 µM.

Experiment [11] addresses T4, Serine/threonine-protein kinase Nek9 (Homo sapiens). Conditions: at 1 µM.
Experiment [12] deals with Serine/threonine-protein kinase PLK1 (Homo sapiens) (UniProt P53350). Conditions: at 0.1 µM.
The target is the same in experiment [13]. Conditions: at 1 µM.
Experiment [14] has as its target T5, Dual specificity protein kinase TTK (Homo sapiens) (UniProt P33981).
T5 sequence (whole entry): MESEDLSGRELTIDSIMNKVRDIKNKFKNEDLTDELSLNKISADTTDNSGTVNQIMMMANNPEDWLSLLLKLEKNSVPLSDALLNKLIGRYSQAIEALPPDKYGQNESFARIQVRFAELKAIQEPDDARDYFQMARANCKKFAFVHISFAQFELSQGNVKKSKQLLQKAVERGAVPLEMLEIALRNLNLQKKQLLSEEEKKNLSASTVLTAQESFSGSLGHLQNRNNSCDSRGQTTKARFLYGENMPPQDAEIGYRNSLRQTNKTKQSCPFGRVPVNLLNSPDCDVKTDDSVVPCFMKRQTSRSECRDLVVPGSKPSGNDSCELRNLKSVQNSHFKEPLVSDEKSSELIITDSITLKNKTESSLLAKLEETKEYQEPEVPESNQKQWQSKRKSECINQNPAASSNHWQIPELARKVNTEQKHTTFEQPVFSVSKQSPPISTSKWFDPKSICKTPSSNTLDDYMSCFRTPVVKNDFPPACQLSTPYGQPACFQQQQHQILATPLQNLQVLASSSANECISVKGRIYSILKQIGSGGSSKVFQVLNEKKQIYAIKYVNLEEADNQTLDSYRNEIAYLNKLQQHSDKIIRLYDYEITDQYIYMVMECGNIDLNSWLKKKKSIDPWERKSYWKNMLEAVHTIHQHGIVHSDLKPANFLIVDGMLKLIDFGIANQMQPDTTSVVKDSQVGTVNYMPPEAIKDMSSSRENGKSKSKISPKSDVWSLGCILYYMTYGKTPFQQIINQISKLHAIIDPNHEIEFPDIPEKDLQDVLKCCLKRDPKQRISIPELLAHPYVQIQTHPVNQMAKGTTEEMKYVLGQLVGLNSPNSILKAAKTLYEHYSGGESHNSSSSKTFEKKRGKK
As to conditions: at 0.1 µM.

Experiment [15] has as its system T6, Receptor-type tyrosine-protein kinase FLT3 (Homo sapiens), P36888 [D835Y].
T6 sequence (whole entry): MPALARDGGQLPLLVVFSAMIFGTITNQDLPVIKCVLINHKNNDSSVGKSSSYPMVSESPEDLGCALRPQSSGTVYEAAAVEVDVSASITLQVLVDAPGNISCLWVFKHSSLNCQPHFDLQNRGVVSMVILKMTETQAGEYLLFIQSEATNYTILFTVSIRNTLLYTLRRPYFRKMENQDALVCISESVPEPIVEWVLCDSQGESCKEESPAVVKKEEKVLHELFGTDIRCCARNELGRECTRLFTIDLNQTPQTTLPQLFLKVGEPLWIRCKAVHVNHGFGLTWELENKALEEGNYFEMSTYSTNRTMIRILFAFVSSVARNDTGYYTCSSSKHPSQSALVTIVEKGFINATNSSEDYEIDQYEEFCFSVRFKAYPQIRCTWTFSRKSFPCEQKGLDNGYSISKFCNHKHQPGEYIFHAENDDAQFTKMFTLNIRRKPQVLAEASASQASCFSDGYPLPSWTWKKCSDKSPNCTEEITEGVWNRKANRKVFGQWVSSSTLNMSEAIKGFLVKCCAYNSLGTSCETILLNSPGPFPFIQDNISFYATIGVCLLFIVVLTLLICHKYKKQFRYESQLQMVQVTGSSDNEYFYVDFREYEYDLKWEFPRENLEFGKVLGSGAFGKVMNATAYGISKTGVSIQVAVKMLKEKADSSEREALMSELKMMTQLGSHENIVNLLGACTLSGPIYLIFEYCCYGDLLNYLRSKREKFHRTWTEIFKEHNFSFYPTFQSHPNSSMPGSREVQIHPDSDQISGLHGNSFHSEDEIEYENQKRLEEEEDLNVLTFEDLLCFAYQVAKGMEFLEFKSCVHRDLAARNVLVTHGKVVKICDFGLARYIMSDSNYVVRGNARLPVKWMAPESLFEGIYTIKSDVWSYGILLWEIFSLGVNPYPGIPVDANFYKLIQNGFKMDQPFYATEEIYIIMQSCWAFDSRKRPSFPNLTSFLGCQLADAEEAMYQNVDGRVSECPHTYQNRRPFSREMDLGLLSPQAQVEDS
As to conditions: at 1 µM.

Experiment [16] has as its target Vascular endothelial growth factor receptor 3 (Homo sapiens) (UniProt P35916). As to conditions: at 0.1 µM.
The target is the same in experiment [17]. As to conditions: at 1 µM.
The target of experiment [18] is Macrophage colony-stimulating factor 1 receptor (Homo sapiens) (UniProt P07333). As to conditions: at 0.1 µM.
Experiment [19] has the same target. As to conditions: at 1 µM.
Experiment [20] addresses Tyrosine-protein kinase Fyn (Homo sapiens) (UniProt P06241). As to conditions: at 0.1 µM.

Chain of Vascular endothelial growth factor receptor 3 (Homo sapiens) (P35916 whole entry): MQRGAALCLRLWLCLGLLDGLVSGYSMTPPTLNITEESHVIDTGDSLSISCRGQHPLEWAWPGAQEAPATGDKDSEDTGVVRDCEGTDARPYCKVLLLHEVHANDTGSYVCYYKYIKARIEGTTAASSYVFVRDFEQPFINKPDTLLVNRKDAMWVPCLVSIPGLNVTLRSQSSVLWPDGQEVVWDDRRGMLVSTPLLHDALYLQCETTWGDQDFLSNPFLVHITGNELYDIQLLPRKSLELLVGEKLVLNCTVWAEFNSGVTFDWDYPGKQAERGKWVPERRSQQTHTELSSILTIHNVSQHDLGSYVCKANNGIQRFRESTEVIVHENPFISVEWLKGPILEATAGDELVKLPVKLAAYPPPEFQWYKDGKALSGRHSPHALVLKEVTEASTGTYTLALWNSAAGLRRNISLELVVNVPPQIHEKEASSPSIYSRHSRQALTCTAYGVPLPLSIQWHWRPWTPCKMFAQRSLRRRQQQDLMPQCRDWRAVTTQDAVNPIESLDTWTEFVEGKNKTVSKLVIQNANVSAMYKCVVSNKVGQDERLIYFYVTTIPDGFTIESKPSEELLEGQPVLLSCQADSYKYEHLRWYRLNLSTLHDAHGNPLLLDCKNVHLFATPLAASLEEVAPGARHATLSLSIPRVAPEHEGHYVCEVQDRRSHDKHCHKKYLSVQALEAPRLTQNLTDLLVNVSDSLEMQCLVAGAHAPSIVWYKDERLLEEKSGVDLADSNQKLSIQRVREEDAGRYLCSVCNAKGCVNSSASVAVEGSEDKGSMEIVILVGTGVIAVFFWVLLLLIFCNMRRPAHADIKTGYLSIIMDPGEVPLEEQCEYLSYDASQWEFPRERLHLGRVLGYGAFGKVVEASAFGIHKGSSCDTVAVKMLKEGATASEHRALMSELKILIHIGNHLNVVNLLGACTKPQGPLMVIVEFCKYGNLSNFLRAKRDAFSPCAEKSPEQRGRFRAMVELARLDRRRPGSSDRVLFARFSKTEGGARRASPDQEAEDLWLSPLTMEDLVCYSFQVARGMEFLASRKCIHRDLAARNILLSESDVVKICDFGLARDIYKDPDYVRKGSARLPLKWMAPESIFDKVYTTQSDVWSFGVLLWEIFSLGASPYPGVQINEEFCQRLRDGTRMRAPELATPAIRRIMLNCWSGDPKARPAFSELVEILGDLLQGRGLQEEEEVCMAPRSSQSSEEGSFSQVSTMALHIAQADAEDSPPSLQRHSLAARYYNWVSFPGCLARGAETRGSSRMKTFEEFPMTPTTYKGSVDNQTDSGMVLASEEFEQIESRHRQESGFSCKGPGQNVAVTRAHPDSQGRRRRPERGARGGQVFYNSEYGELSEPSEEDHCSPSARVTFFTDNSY
Chain of Serine/threonine-protein kinase Nek6 (Homo sapiens) (Q9HC98 whole entry): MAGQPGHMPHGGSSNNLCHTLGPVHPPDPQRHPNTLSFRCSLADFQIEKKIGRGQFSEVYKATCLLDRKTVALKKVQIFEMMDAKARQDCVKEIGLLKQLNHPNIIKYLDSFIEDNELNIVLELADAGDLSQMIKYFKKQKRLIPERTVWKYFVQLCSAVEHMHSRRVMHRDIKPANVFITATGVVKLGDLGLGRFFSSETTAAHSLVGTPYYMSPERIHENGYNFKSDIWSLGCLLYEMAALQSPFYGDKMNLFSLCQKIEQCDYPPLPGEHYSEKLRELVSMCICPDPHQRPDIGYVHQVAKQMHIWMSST
Chain of Serine/threonine-protein kinase PLK1 (Homo sapiens) (P53350 whole entry): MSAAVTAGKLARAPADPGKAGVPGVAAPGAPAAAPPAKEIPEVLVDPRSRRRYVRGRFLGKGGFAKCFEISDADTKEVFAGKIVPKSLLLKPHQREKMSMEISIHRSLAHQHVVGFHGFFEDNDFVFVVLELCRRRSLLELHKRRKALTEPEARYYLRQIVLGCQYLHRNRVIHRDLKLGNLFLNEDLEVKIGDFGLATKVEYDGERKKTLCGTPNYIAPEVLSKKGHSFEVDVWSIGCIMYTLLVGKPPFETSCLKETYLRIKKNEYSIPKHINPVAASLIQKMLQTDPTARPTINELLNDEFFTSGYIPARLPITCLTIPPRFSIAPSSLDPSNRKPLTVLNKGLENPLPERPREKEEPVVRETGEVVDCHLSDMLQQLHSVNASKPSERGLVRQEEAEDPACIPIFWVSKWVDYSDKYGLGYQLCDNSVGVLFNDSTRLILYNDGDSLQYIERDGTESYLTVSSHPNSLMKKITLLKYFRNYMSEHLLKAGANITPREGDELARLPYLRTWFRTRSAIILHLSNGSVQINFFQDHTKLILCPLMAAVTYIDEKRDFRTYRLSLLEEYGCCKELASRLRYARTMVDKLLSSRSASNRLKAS
Chain of Serine/threonine-protein kinase Nek7 (Homo sapiens) (Q8TDX7 whole entry, looked up): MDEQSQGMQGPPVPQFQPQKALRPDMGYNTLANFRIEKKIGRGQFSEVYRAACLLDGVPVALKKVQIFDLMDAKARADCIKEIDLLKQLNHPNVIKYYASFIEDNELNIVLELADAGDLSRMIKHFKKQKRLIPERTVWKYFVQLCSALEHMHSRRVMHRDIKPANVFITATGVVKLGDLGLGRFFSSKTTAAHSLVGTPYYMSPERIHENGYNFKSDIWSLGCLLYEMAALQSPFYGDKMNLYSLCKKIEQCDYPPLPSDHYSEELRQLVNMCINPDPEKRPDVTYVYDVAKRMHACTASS
Chain of Macrophage colony-stimulating factor 1 receptor (Homo sapiens) (P07333 whole entry): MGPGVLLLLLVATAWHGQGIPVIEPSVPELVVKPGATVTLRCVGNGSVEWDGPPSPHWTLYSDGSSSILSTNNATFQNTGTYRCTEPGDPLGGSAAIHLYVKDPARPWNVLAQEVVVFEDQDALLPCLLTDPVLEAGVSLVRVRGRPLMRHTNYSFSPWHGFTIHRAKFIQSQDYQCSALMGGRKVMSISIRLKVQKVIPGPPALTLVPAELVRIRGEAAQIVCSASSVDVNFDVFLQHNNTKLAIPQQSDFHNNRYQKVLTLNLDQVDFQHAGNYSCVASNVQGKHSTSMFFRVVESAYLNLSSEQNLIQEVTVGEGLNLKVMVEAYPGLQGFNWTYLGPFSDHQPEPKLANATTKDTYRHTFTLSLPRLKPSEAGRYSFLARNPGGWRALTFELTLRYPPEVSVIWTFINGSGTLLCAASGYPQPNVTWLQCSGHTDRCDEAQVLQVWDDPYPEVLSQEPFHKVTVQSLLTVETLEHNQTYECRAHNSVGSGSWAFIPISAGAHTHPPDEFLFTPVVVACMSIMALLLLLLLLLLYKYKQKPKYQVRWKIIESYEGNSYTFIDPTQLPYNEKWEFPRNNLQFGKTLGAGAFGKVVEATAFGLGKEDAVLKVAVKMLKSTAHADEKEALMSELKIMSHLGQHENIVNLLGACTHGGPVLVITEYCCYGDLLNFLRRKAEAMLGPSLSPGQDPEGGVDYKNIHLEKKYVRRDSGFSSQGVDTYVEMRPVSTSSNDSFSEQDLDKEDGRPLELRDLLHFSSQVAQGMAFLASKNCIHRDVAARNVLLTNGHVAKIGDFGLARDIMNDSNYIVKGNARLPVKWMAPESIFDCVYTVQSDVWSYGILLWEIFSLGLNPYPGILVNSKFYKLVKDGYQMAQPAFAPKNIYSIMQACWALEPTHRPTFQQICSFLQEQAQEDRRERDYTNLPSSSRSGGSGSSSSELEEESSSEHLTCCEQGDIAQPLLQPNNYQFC
Chain of Tyrosine-protein kinase Fyn (Homo sapiens) (P06241 2-537 limits assumed): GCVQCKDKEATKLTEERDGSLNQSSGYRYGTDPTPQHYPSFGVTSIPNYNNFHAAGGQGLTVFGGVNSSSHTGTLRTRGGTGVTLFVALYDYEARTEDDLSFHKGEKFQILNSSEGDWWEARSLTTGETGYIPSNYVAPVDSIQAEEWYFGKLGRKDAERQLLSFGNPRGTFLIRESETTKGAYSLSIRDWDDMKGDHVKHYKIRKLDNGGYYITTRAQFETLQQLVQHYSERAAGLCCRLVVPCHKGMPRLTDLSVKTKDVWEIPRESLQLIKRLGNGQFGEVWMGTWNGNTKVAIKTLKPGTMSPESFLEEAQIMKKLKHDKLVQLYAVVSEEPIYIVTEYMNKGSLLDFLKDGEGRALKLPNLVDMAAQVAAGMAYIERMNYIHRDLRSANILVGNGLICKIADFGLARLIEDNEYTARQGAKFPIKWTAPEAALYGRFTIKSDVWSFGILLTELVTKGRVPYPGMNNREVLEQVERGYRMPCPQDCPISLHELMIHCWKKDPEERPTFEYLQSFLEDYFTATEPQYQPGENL

For `O=C(Nc1ccc(Oc2ccc3[nH]c(NC(=O)c4ccco4)nc3c2)cc1)Nc1cc(C(F)(F)F)ccc1F`, the inhibition in experiment [1] is -0.41%; in [2], 0.66%; in [3], 0.27%; in experiment [4], 0.32%; in [5], 0.28%; in [6] it was -0.01%. The inhibition in experiment [7] is -0.32%; in [8] it was 0.83%; in [9], 0.99%; in experiment [10], -0.1%; in experiment [11] it was 6.87%; in experiment [12], 0.92%. The inhibition was 1.34% in experiment [13]; -0.11% in [14]; 30.6% in experiment [15]; -7.79% in [16]; 38.1% in experiment [17]; 15.4% in experiment [18]. Further, the inhibition in [19] is 72.8%; in experiment [20], -1.01%.
For `N#Cc1c(NC(=O)c2ccccc2F)sc2c1CCCC2`, the inhibition was -0.39% in [1]; 1.15% in experiment [2]; 2.83% in experiment [3]; 1.03% in experiment [4]; 3.25% in experiment [5]; -4.29% in [6]. The inhibition in experiment [7] is -1.45%; in experiment [8], -2.18%; in experiment [9] it was 0.08%; in experiment [10], -2.9%; in experiment [11], 1.33%; in experiment [12], -2.61%. For the same molecule, the inhibition was 0.29% in experiment [13]; 1.48% in experiment [14]; -1.19% in [15]; -2.53% in experiment [16]; 0.3% in experiment [17]; -4.22% in experiment [18]. In addition, the inhibition in experiment [19] is -1.66%; in [20] it was 1.38%.
